Among the data in paper PMC12136788 are binding signal values, retold here.

Substitutions are numbered along the chain they refer to. The full ranking holds about 24,000 sequences; the median of “enrichment r” is about 0.99, and the highest 2% start at about 3.7. For the sample, the highest values were picked, then their nearest neighbours and some sequences at random.

B1: chr12:73045124:73045125:+_ENSMUSG00000034574_ENSMUST00000085299|mus_mus|FALSE|FALSE (ssRNA)
RNA: GGGAGUUCUACAGUCCGACGAUCGCCUUGAGAGUUGUUCAUUAGUGCCUUUAUACAGCCAAUGAGGGAGGUGUGUAUCCGAGACUCAGAGGUCUCAUAGUCCAUGGUCUUCAGAAAGUUGAGAAUACAUGACAGGCCAUCCAACAACAGAGGAUUGAGCAUCA
B2: chr16:57473197:57473198:-_ENSG00000005194_ENST00000569370|hu_hu|motif|central (ssRNA)
RNA: GGGAGUUCUACAGUCCGACGAUCGAUCCGGGCGAUUUCAGCCAAAAUCUCAGCACUGUGCAGAGUGGUGCUUCCUGGGACGGAACCUGACAAAAUAAUGUCAAAGCUGGAUUCUUUGUGGGCAGAUUGCAACAGCUGCUUGAUCAACAGAGGAUUGAGCAUCA
B3: chrX:114877694:114877695:+_ENSG00000102024_ENST00000355899|hu_hu|FALSE|FALSE (ssRNA)
RNA: GGGAGUUCUACAGUCCGACGAUCGUUGAGUUUGGGGUUUCCACUGACAACAUCAGCAGGGGUAACAAACUGUCUGCAACCUAAUUUAUCUGCUUGUUGAAGCAUACUCUCAGCUCUCUUCAAAUCAUCUGUUUCAUUGAAACCCAACAGAGGAUUGAGCAUCA
B4: 31603315_31603435_826_3pUTR_ENSMUSG00000024261_ENSMUST00000025110|mouse|control|control (ssRNA)
RNA: GGGAGUUCUACAGUCCGACGAUCUUCCUGAGCACUCUGGUCUUCACUCUGUGCUUCUUCUCUGGUAAGAUUGUCAUUUUGAUGUACGGGUCAGAGGUCAUGGAUUGCUCGUCCAUGGCUGGUAAGCCCUGGGCUUCCUUGAUGCAACAGAGGAUUGAGCAUCA
B5: 171883182_171886102_1035_3pUTR_ENSMUSG00000026675_ENSMUST00000027989|mouse|control|control (ssRNA)
RNA: GGGAGUUCUACAGUCCGACGAUCUUCUGAACGGUGGUCCUGACACGCUUUUCCAGCUCCAGUAAGACCUCAUAGAAUUUUUCAGCAGUGUCUUCAUCUAUGUCCAUCUUUUGGCCCGUGACGUAAUUAGUCCCAAAUCCCGAGCAACAGAGGAUUGAGCAUCA
B6: 82050892_82051012_2182_ncRNA_ENSMUSG00000021134_ENSMUST00000153056|mouse|control|control (ssRNA)
RNA: GGGAGUUCUACAGUCCGACGAUCUUGUUUUGUUUUUUAAAAAAAGGCCCCCAGGGCAAGUUAUUUACAGUUUAAUUGCCACUGUCAACUGAUCUGGACCUGGACCGGGAUCGGGACCUCUGGCGAUCCACAGAUGCUGGAGAUCAACAGAGGAUUGAGCAUCA
B7: chr14:54894545:54894546:-_ENSG00000100528_ENST00000216416|hu_hu|FALSE|FALSE (ssRNA)
RNA: GGGAGUUCUACAGUCCGACGAUCCAUUUGGUGGCUUUUUGCAUGCACUUAACUGGACCAAUUCUUCUGUGUGUUGUUCUAAGAGCUCACCAAAACAUAGAUCAUGCCAUAUAGGUAGUAAAAAAAUGCUAGAAGAUAAAAAGCCAACAGAGGAUUGAGCAUCA
B8: chr18:35731629:35731630:+_ENSMUSG00000037236_ENSMUST00000166793|mus_mus|FALSE|FALSE (ssRNA)
RNA: GGGAGUUCUACAGUCCGACGAUCUUAUAGAUCAAAAAAAAAAAAAAAAGUUUUAAAAGAUGGCCAAAAAGAAAGCUCAAGCUAGAAAGCUAGGUUAACUUUGCUUCAAAAAUGGUAACGCCAAGAAAAAGGAUCAAUAAGGACCAACAGAGGAUUGAGCAUCA
B9: chr16:94651144:94651145:+_ENSMUSG00000040785_ENSMUST00000117648|mus_hu|mus_mus_mus_hu_True|58_98 (ssRNA)
RNA: GGGAGUUCUACAGUCCGACGAUCAUUUUCUUGAAUCAAGUGACCGAUAACAUAGUCCACUGCUUCAUUUAGAAAAUUUUUGCUAGAAAAACAGGUUGUAUAGUCUUCUGUGCUCAAAACUUUCCAAGAAAGCAAUUCUUUGAGCAACAGAGGAUUGAGCAUCA
B10: chr2:115689334:115689335:-_ENSMUSG00000027210_ENSMUST00000074285|mus_hu|FALSE|FALSE (ssRNA)
RNA: GGGAGUUCUACAGUCCGACGAUCCUCUUUGAAGAAGAGUCCCCCAAAAAUAAUAAUAAGAAUUGGCUUAUGAAGCACGAACUAUAAAGAUCUGUUUGAAACUAAAGGACACAUUUAUGGAGGAACAAAGGCCGGGCAUGAAAACAACAGAGGAUUGAGCAUCA
B11: 151522442_151522562_447_CDS_ENSMUSG00000034021_ENSMUST00000016569|mouse|control|control (ssRNA)
RNA: GGGAGUUCUACAGUCCGACGAUCAUAAAUCCUGAAAAUAUCAGCAAGGCAGCAAGCCACCAGUAAACGAACAUCUUUAUCAGGAUGCUUGAGGAAGAAGUCAGAAGCAAGAUGUAAAGCUAGGUUUAGAUAAAGUUCCUUUUCCAACAGAGGAUUGAGCAUCA
B12: chr13:59234359:59234360:+_ENSMUSG00000055254_ENSMUST00000079828|mus_mus|FALSE|FALSE (ssRNA)
RNA: GGGAGUUCUACAGUCCGACGAUCUAUGUAAAAAAUUGUUUUUGCUUUAUGUUGGUGAUGAAUGGACCAAAAGUUGAUAGAUAGAUAGAUAAAUAAAUAAAUAAAUAAAUAAAUACACAAAUAAAUAACGCCGAAGGGAAAGAACAACAGAGGAUUGAGCAUCA
B13: chr1:23636438:23636439:-_ENSG00000125944_ENST00000302271|hu_mus|FALSE|FALSE (ssRNA)
RNA: GGGAGUUCUACAGUCCGACGAUCUUUUGUAGGGCAGAUUUCAAAAAGGUGUGGUUAUAACAAUUUAAAAACACAGUUAACCUGCUUCUAGGAAUGCAAAACAUACAGUCAUAGGUUAUCUUCAAUACAAGGAAACUUAAGUCUCAACAGAGGAUUGAGCAUCA
B14: chr18:35731629:35731630:+_ENSMUSG00000037236_ENSMUST00000166793|mus_mus|motif|central (ssRNA)
RNA: B8 RNA with U82G, A83G
B15: chr13:100200628:100200629:-_ENSMUSG00000052727_ENSMUST00000064762|perfect_dup|FALSE|FALSE (ssRNA)
RNA: GGGAGUUCUACAGUCCGACGAUCGUCACCAGGUGUCUUCCCUCCACUGUCCUUCUCCAGGCCAGGUGUGGACAAAUCUCUAUUCAAGGCUAGAUGGUGUUGCAUUGUAUCGAAUAACACUGAGGCACGGAAGCCAUAGGGCUCCAACAGAGGAUUGAGCAUCA
B16: chr14:78183846:78183847:+_ENSG00000119705_ENST00000557342|hu_hu|hu_hu_hu_mus_False|78_88 (ssRNA)
RNA: GGGAGUUCUACAGUCCGACGAUCUCUCAGAAAUCUUUCUUCAUCAGCAUCAUCAGAUGUUUGCGGAGCCUUUGCUCUUUGAGCUUGAACGUGGAUCUAUGGGAGGGAAAGCACUGUCAGAAAAGGUAAUUUUUUUUUUAAAGACAACAGAGGAUUGAGCAUCA
B17: chr9:74904954:74904955:+_ENSMUSG00000007656_ENSMUST00000169492|mus_hu|FALSE|FALSE (ssRNA)
RNA: GGGAGUUCUACAGUCCGACGAUCCCAAAAGGUAAAUACAGAAGAAAUCAAUACAAUAGAGAUUAUAUUAAAUAAGAGUAACAUACAAAGCUAUAAUUAAGAUGAAGUAAUGAAAGCCAAAACAUUAAAAUUUUAAAACUUGCUCAACAGAGGAUUGAGCAUCA
B18: chr7:127875444:127875445:+_ENSMUSG00000046096_ENSMUST00000060175|mus_hu|FALSE|FALSE (ssRNA)
RNA: GGGAGUUCUACAGUCCGACGAUCAAAGGCAUAUAACAUAUAAAGAAAAUAUUGUAUUGCUCAGGUUUUGGUAAAGAUGUAUUAAUAAUGCUUACAGAUAAAAAUAAUGAAAUUAGUGUUGUAAAUAGCCAAAAUAGCCAGAUACAACAGAGGAUUGAGCAUCA
B19: chr18:35731629:35731630:+_ENSMUSG00000037236_ENSMUST00000166793|mus_hu|FALSE|FALSE (ssRNA)
RNA: GGGAGUUCUACAGUCCGACGAUCUAUUUUAUAGAUUAAAAAAAAAAAUUUUUUUAAAGACGGCCAAAAAGAAAGCUCAAACUAGAAAGCUAGGUUAACUUUGCUUCAAAAAUGGUAACGCCAAGAAAAAGGAUCAAUAAGGACCAACAGAGGAUUGAGCAUCA
B20: chr18:51681570:51681571:-_ENSG00000134046_ENST00000256429|hu_hu|FALSE|FALSE (ssRNA)
RNA: GGGAGUUCUACAGUCCGACGAUCGAUAUAUACAUCAAAAAUACAUCUAAAAAGGCAUUGGUUAGUGCUAUUAAAAAGCUCUAUGUGCUCGGGUACAUUUUUUUUCUUACAGGCAAAAGCCAGUGGAAACAUUUUUGUUCAAUUCAACAGAGGAUUGAGCAUCA
B21: chr18:35731629:35731630:+_ENSMUSG00000037236_ENSMUST00000166793|mus_hu|motif|central (ssRNA)
RNA: B19 RNA with U82G, A83G
B22: chr1:66485654:66485655:+_ENSMUSG00000015222_ENSMUST00000024639|mus_hu|FALSE|FALSE (ssRNA)
RNA: GGGAGUUCUACAGUCCGACGAUCUUUUUAAAUAGAAAAUUGUAACAAUUACUACAGUUUGGGGAUGAGAUUAUUUAUUUUAUGGUUUAUAAAGAAUGAAUAUAACAACUGCUCAGAGCCCACUCCUGCCAAGAGCUCAUGCCUCAACAGAGGAUUGAGCAUCA

This test addresses T1, UNK ZnF1-3 (human, UniProt Q9C0B0 31-174).
T1 sequence: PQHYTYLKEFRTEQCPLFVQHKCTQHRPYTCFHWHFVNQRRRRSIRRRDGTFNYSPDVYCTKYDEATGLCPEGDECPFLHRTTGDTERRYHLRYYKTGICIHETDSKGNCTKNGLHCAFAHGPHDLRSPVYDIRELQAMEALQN
As to the kind of experiment: nsRBNS (natural sequence RNA bind-n-seq); RBNS binding buffer (assumed for nsRBNS): 25 mM Tris pH 7.5, 150 mM KCl, 3 mM MgCl2, 0.01% Triton X-100, 500 ug/ml BSA, 20 U/ml SUPERase-In, 4 C; UNK is unkempt and MSI1 is Musashi-1; names of the RNAs are library labels; protein concentration not given here; high values mean tight binding.
Take B1: the binding signal turned out to be 0.851 enrichment R. B2: the binding signal came to 1.32 enrichment R. The molecule B3 returned a binding signal of 0.755 enrichment R.

Consider B4, for which the binding signal was found to be 0.411 enrichment R.

The molecule B5 came in with a binding signal of 0.753 enrichment R. In the case of B6 it was 1.31 enrichment R; in that of B7, 1.24 enrichment R; in that of B8, 7.98 enrichment R. The figure for B9 is 0.331 enrichment R.

B10 yielded a binding signal of 2.27 enrichment R. The figure for B11 is 1.36 enrichment R; for B12 it is 5.23 enrichment R. The figure for B13 is 1.23 enrichment R; for B14 it is 8.04 enrichment R; for B15 it is 1.14 enrichment R. The figure for B16 is 1.96 enrichment R; for B17 it is 3.69 enrichment R. Regarding B18, the binding signal is 5.6 enrichment R. In the case of B19 it was 4.65 enrichment R; in that of B20, 0.982 enrichment R. The figure for B21 is 5.52 enrichment R; for B22 it is 3.6 enrichment R.
